# HT1080 IDH1KD tx: qHTS for induction of synthetic lethality in tumor cells producing 2HG: qHTS for the HT-1080-IDH1KD cell line. Potency, µM (series often up to 46.1 µM), for the others: at the top dose activity, negative = toxicity, usual class: cytotoxic. HT-1080 IDH1 knockdown viability, ATP luminescence, 48 h. 2% of 360,000 active. AID 686971, 2013;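 also: potency is read from the fitted curve at half-maximal effect; 0% = DMSO wells and -100% = cell-free medium wells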
#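 % activity derives from luminescence (CellTiter-Glo), normalised to DMSO and no-cell wells. HT-1080-IDH1KD cells, 750/well, had 48 h compound exposure at 37 °C.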
# IL1B secr inh: qHTS for Inhibitors of Inflammasome Signaling: IL-1-beta AlphaLISA Primary Screen | 4.7% of 360,000 active | activity change, % at 57.5 µM | THP-1 LPS/ATP IL-1B secretion, AlphaLISA, 16 h; active compounds read low; in the data active = activity change below about -50%; inconclusive = mostly about -30% to -49%
#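 Secreted IL-1B measured by AlphaLISA bead assay after 16 h compound exposure of THP-1 cells; compounds (final up to 57.5 uM) added 1 h before LPS (250 ng/mL) and ATP (1.25 mM) stimulation; lower signal means less secretion.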
# TDP1 cell CPT: qHTS for Inhibitors of human tyrosyl-DNA phosphodiesterase 1 (TDP1): qHTS in cells in presence of CPT; chicken DT40 Tdp1-/-;hTDP1 cells + 20 nM CPT, ATP luminescence, 48 h; Potency, µM (highest dose often 46.2 µM), for the others: at the highest dose activity change, negative = growth inhibition, actives largely listed as inhibitors; 12% of 420,000 active; AID 686979, 2013; also: potency is read from the fitted curve at half-maximal effect; nearly all actives have a fitted effect of over 55% in size
#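 Chicken DT40 Tdp1-/- cells stably complemented with human TDP1 were seeded at 400 cells/well in medium containing 20 nM camptothecin, exposed to pin-transferred compounds, and grown at 37 °C for at least 48 hr. Viability was read as ATP luminescence.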
# TDP1 cell noCPT: qHTS for Inhibitors of human tyrosyl-DNA phosphodiesterase 1 (TDP1): qHTS in cells in absence of CPT; DT40 Tdp1-/- hTDP1 cells, no CPT, ATP luminescence, 48 h; Potency, µM (highest dose often 46.2 µM), inactives show top-dose activity change, negative = growth inhibition, most hits filed as inhibitors; 15% of 420,000 active; AID 686978, 2013; also: potency is read from the fitted curve at half-maximal effect; nearly all actives have a fitted effect of over 55% in size
#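 A cellular qHTS used chicken DT40 cells lacking endogenous Tdp1 but carrying stably transfected human TDP1. Compounds were applied without camptothecin, and cell growth kinetics were judged by ATP-dependent luminescence after ≥48 hr.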
# HT1080NT lethal: qHTS for induction of synthetic lethality in tumor cells producing 2HG: qHTS for the HT-1080-NT fibrosarcoma cell line; AID 686970, 2013; HT-1080-NT fibrosarcoma viability, CellTiter-Glo ATP luminescence, 48 h; Potency, µM (highest dose often 46.1 µM), inactives show at the highest dose activity, negative = less viability, hits mostly cytotoxic; 1.6% of 360,000 active;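 also: NT is the 2HG producing partner of a matched IDH1 knockdown line; potency is read from the fitted curve at half-maximal effect; 0% = DMSO-treated cells and -100% = media-only wells without cells; nearly all actives have a fitted effect of over 55% in size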
#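 HT-1080-NT fibrosarcoma cells (2HG-overproducing), 750 cells/well in RPMI with 5% FBS, dosed after 2 h and incubated 48 h at 37C. CellTiter-Glo luminescence normalized to DMSO and no-cell wells; concentration-response curves fitted and classed.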
# Active calls of the source: *; ? = inconclusive; . = no result given; [ ] = dose if it differs, or a comment. In the library only some 19% were active in any assay of this set; here they are far more common. Unless noted, calls follow the shape of the dose curve; as a rule, active = well fitted curve in the direction sought with a large enough effect; inconclusive = small, poorly fitted or top-dose-only effect, or another doubt; inactive = no such curve, though single readings can be large; an effect the other way counts as inactive or inconclusive. Unless noted, % is scaled to controls: 0 for no effect and ±100 for the full control effect.
SMILES,HT1080 IDH1KD tx,IL1B secr inh,TDP1 cell CPT,TDP1 cell noCPT,HT1080NT lethal
Cc1nn(-c2ccccc2)c(Cl)c1/C=N/NC(N)=O,10.8%,.,1.7%,-11.7%,8.9%
Cc1nc(CN2CCN(C(=O)c3ccc(C(C)(C)C)cc3)CC2)cs1,-3.7%,?,?,10.3µM*,-5.0%
O=C(Cc1ccc(S(=O)(=O)N2CCCC2)s1)Nc1cccc([N+](=O)[O-])c1,-6.6%,-15.9,?,16.4µM*,-7.3%
CC(C)(CO)[C@@H](O)C(=O)NCCCC(=O)O,.,.,0.4%,-8.1%,.
COc1ccc(OC)c(S(=O)(=O)Oc2ccc(N)c3ccccc23)c1,-16.0%,17.5,?,23.1µM*,-18.1%
COc1cc(S(=O)(=O)NCc2cccnc2)c(OC)cc1Br,7.4%,-1.5,5.5%,9.3%,5.0%
CN(C)/C=C/C(=O)c1ccc(Br)cc1,-1.3%,-29.7,43.1%,-7.2%,12.1%
O=C(Nc1ccncc1)C1CC1c1ccccc1 (stereo not drawn),-25.3%,-1.6,15.8µM*,?,2.5%
O=C(COc1ccc(Cl)cc1)Nc1cccc(-c2ccc3nncn3n2)c1,2.5%,-18.2,-25.3%,16.4µM*,22.3%
Cc1ccc(-n2c(-c3ccc(Br)cc3)nc3c(cnn3-c3ccccc3)c2=O)cc1,.,.,?,20.6µM*,.
COc1cccc(-c2ccc(NC(=O)C3CCCN(Cc4cnc(C)n4C)C3)cc2)c1 (stereo not drawn),-18.6%,-15.6,?,?,-9.8%
CCNC(=O)c1ccc(NC(=O)CC2SC(N3CCCC3)=NC2=O)cc1 (stereo not drawn),1.1%,11.4,-3.9%,-2.1%,-0.4%
CCOC(=O)[C@H]1[C@H]2COc3ccc(Br)cc3[C@@H]2N2C(=O)CN(Cc3ccco3)C(=O)[C@@]12C,5.9%,-16.1,?,?,0.0%
CCOC(=O)c1cc(-c2ccc(F)cc2)n(CCC(=O)Nc2cc(OC)cc(OC)c2)c1C,.,.,14.6µM*,16.4µM*,.
CCNC(=S)N(CCc1c(C)[nH]c2ccc(C)cc12)Cc1cccs1,?,-53.3*,?,?,?
CC(C)CCNC(=O)c1onc(CSc2nc3ccccc3[nH]2)c1C(=O)NCCC(C)C,10.6%,-3.0,?,16.4µM*,8.3%
CC1(Cc2ccccc2F)C(=O)Nc2c(Cl)ccc(Cl)c21 (stereo not drawn),-10.4%,29.6,?,?,?
COc1cc2c(c(OC)c1OC)-c1c(cc3c(c1OC)OCO3)C[C@@H](C)[C@](C)(O)C2,.,.,9.4%,?,.
COCc1c(C(=O)NC(C)c2ccc(S(N)(=O)=O)cc2)oc2ccccc12 (stereo not drawn),5.2%,7.7,-1.6%,-12.1%,13.3%
Cc1ccc(Nc2nc(NCc3cccs3)nc3ccsc23)c(C)c1,?,-51.0*,23.1µM*,9.2µM*,?
Cc1occc1C(=O)NNC(=O)c1ccccc1Br,2.2%,16.5,-20.0%,7.2%,2.8%
COCC(=O)N1CCC2(CC1)CN(c1ccccc1)C2,.,.,?,-16.7%,.
Cc1cccc(C(=O)NCC(c2ccc3c(c2)OCO3)N2CCOCC2)c1 (stereo not drawn),.,.,?,23.1µM*,.
O=C(CN1C(=O)c2ccccc2S1(=O)=O)Nc1cccc(S(=O)(=O)N2CCOCC2)c1,21.6%,39.7,1.1%,-18.7%,8.5%
CCn1c2ccc(OC)cc2c2nc3ccccc3nc21,?,-10.1,?,11.6µM*,-22.9%
SMILES,HT1080 IDH1KD tx,IL1B secr inh,TDP1 cell CPT,TDP1 cell noCPT,HT1080NT lethal
Cc1ccc(SCC(=O)OCC(=O)N(CCC#N)c2ccccc2)cc1,-1.7%,36.7,-18.0%,-16.4%,-2.5%[9.24 µM]
CCOC(=O)c1cc(C)n(Cc2ccc(OCC)c(OC)c2)c1C,-25.7%,-26.2,11.2µM*,?,-5.1%
COC(=O)CCCC(=O)N(C)CC1CCCN(CCc2ccccc2C)C1 (stereo not drawn),15.9%,-1.1,-17.3%,?,9.5%
CC(C)=CCOc1c2ccoc2cc2oc(=O)ccc12,2.8%,34.6,-0.5%,-13.6%,-0.6%
CCC(=O)Oc1ccc(C(=O)Nc2ccc3c(c2)C(=O)N(C2CCCCC2)C3=O)cc1,?,5.3,20.6µM*,14.6µM*,?
CCCN1CCN(C(=O)c2oc3ccccc3c2NC(=O)C2CC2)CC1,1.2%,10.3,-23.7%,35.1%,15.6%
CCOc1ccc(S(=O)(=O)Nc2cccc(C)c2)c2cccnc12,-11.3%,60.1,11.6µM*,18.4µM*,-5.3%
COc1cc2c(cc1OC)[C@@H](c1ccccc1)CN(C)CC2,.,.,-20.5%,15µM*,.
COc1ccc(/C=C2/NC(=O)N(Cc3ccccc3F)C2=O)cc1OC,6.1%,6.9,?,?,19.9%
Cc1cccc(C)c1Nc1c(-c2ccccn2)nc2c(C)cccn12,.,.,16.4µM*,25.9µM*,.
Cc1ccc(CNc2nc(N)c([N+](=O)[O-])c(NCc3ccccc3)n2)cc1,5.1%,12.3,-1.7%,-11.4%,3.9%
Cc1ccc(S(=O)(=O)NC(C)(C)CN2CCC(Cc3ccccc3)CC2)cc1,?,?,16.4µM*,18.4µM*,?
NC(=O)NS(=O)(=O)Oc1ccccc1,7.4%,18.9,4.4%,-8.9%,0.0%
COc1ccc(NC(=O)C2CCN(S(=O)(=O)c3ccc(Cl)c(C(F)(F)F)c3)CC2)cn1,-0.3%,14.5,?,?,0.9%
COc1ccc(CNC(=O)COC(=O)c2ccccc2C(=O)c2ccccc2)cc1,-2.5%,11.2,?,8.2µM*,4.8%
CCOc1ccc(NC(=O)C(CC)n2c(=O)c(-c3ccccc3NC(C)=O)nc3ccccc32)cc1 (stereo not drawn),.,.,18.4µM*,?,.

# From PubChem
